Compounds with a hit are over-represented: about 20% of the library has one in this group of screens.
Pf growth 48h = inhibits P. falciparum growth in the first generation, 48 h | P. falciparum luciferase growth in erythrocytes, 48 h | Potency, µM (titrated, usually from 28.7 µM), inactives show top-dose activity change, negative = inhibition, hits mostly inhibitors | actives 5.9% (n = 310,000) | AID 504832; also: potency is read from the fitted curve at half-maximal effect; % is scaled to controls: 0 for no effect and ±100 for the full control effect
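Luciferase-expressing parasites in RBCs, 2% Hct / 0.1% parasitemia final; RPMI 1640 + 0.5% Albumax; 37 C, 5% CO2, one generation; luminescence read-out, lower signal = inhibition.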
Pf growth 96h = P. falciparum growth inhibition at 96 hour, primary screen for plastid delayed-death inhibitors | P. falciparum luciferase reporter growth, 96 h | Potency, µM (series often up to 28.7 µM), inactives show at the top dose activity change, negative = inhibition, hits mostly inhibitors | actives 6.9% (n = 320,000) | AID 504834; also: potency is read from the fitted curve at half-maximal effect; % is scaled to controls: 0 for no effect and ±100 for the full control effect
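Cell-based qHTS: luciferase-tagged P. falciparum in erythrocytes (2% hematocrit, 0.05% parasitemia final) incubated with compounds for 96 hours, 37 C, 5% CO2; luciferase detection reagent then added and luminescence measured.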
Shiga toxin inh = Shiga toxin inhibition; inhibition, % at 38.7 µM; Vero cells, Shiga toxin protein synthesis inhibition reporter; actives 9.2% (n = 290,000); in the data active = inhibition mostly above about 28%, no sharp cut-off; inactive = mostly below about 43%; also: 0% is about no effect
HCMV inh = human cytomegalovirus inhibition | HFF cells, HCMV-luciferase reporter, 72 h; active compounds read low | activity change, negative = inhibition, % at 57.5 µM | actives 4.5% (n = 410,000) | AID 1259415; in the data active = activity change below about -60%; inconclusive = no clear call, values can overlap the other calls; inactive = above about -39%; also: % is scaled to controls: 0 for no effect and ±100 for the full control effect
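Human foreskin fibroblasts infected with luciferase-reporter HCMV at MOI 1 PFU/cell, compounds at two doses. Luciferase measured 72 h post infection; normalized to buffer-only basal and Salinomycin (10uM) controls.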
Cycloheximide cs = counter-screen for Shiga toxin inhibitors: cycloheximide protein synthesis inhibition; cell reporter, cycloheximide protein synthesis inhibition counterscreen; max response, %; actives 12% (n = 300,000); AID 2314; in the data active = max response mostly above about 13%, no sharp cut-off; inactive = mostly below about 14%; also: read at 38.3 µM for the half of the compounds with a filed dose; 0% is about no effect
* = called active by the depositor; ? = inconclusive; . = not tested or not shown; [ ] = another dose, or the depositor's remark. Unless noted, calls follow the shape of the dose curve; as a rule, active = well fitted inhibition curve with a large enough effect; inconclusive = small, poorly fitted or top-dose-only effect, or another doubt; inactive = no such curve, though single readings can be large or run the other way.

SMILES | Pf growth 48h | Pf growth 96h | Shiga toxin inh | HCMV inh | Cycloheximide cs
CCOc1ccc(/C=C2\C(=O)c3ccccc3OC2c2ccccc2)cc1 (configuration not stated) | ? | -41% | -16 | -99* | 0
CC(=O)N1CCN(c2ccc(NC(=O)c3ccc([N+](=O)[O-])cc3Cl)cc2)CC1 | 0% | -17% | -15 | -16 | -2
COc1ccc(Cn2c(=O)c3cccnc3n(CC(=O)Nc3ccc(C)c(F)c3)c2=O)cc1 | . | . | . | 22 | .
CCCNC(=O)N1[C@H]2CC[C@@H]1C(C(=O)OC)=C(c1ccc(-c3ccccc3)c(F)c1)C2 | 9.3µM* | ? | . | 10 | .
COC(=O)N1C(=O)[C@](c2ccc(OC)cc2)(C(C)C)N1C(=O)OC | 11% | 2% | 14 | 21 | 10*
COc1cc(OC)c(N(C)S(=O)(=O)c2cccc(C(=O)OCC(=O)c3c[nH]c4ccccc34)c2)cc1Cl | 1.9µM* | ? | 19 | ? | -4
CC1(c2ccc3noc(-c4ccccc4)c3c2)OCCO1 | -29% | . | 30 | -16 | -1
CCOc1cc(-c2nc3c(C)cccn3c2NCC2CCCO2)ccc1O (configuration not stated) | ? | 19% | -10 | -15 | -3
CCSC[C@H](NC(=O)[C@H](C)NC(=O)[C@@H](N)Cc1ccc(O)cc1)C(=O)N[C@@H](CC(=O)O)C(=O)N[C@H](C(=O)N[C@@H](C)C(=O)N[C@H](C(=O)N[C@@H](CSCC)C(=O)N[C@H](C(=O)N[C@H](C(=O)N[C@@H](Cc1cnc[nH]1)C(=O)N[C@@H](CCCNC(=N)N)C(=O)N[C@@H](CC(C)C)C(=O)N[C@@H](C)C(=O)NCC(=O)N[C@@H](CC(C)C)C(=O)N[C@@H](CC(C)C)C(=O)N[C@@H](CO)C(=O)N[C@@H](CCCNC(=N)N)C(=O)N[C@@H](CO)C(=O)NCC(=O)NCC(=O)N[C@H](C(=O)N[C@H](C(=O)N[C@@H](CCCCN)C(=O)N[C@@H](CC(N)=O)C(=O)N[C@@H](CC(N)=O)C(=O)N[C@@H](Cc1ccccc1)C(=O)N[C@H](C(=O)N1CCC[C@H]1C(=O)N[C@H](C(=O)N[C@@H](CC(N)=O)C(=O)N[C@H](C(=O)NCC(=O)N[C@@H](CO)C(=O)N[C@@H](CCCCN)C(=O)N[C@@H](C)C(=O)N[C@@H](Cc1ccccc1)C(N)=O)C(C)C)[C@@H](C)O)C(C)C)C(C)C)C(C)C)[C@@H](C)O)C(C)C)[C@@H](C)O)[C@@H](C)O | . | . | 10 | . | -4
CCN(CCCNC(=O)c1cc2c(=O)[nH]c3ccc(C)cc3c2s1)Cc1ccccc1 | . | . | . | -106* | .
COc1ccc2c(=O)c(-c3ccccc3)c(C)oc2c1 | 38% | 11% | 34* | -15 | 25
Cc1ccc(S(=O)(=O)N2CCOCC2)cc1N/N=C(\C#N)c1nc2ccccc2[nH]1 | ? | 3.3µM* | 5 | -3 | 9
CC(=O)Nc1ccc(NC(=O)/C(Cl)=C/c2ccccc2)cc1 | 55% | 21% | 157* | 0 | 47*
Cc1c(C(=O)N/N=C/c2ccoc2)cccc1[N+](=O)[O-] | -17% | ? | 19 | -35 | 21
COC(=O)C1=C(c2c(C)noc2C)C[C@@H]2CC[C@H]1N2C(=O)N1CCC(O)(c2ccc(Cl)cc2)CC1 | 6.6µM* | ? | . | -12 | .
CN(Cc1cn(C)nc1-c1cccc(Cl)c1)CC1CCCCO1 (configuration not stated) | 6% | 10µM* | -19 | 7 | -2
O=C(NC(=O)c1ccc(Cl)cc1)Nc1ccc(-c2cnco2)cc1 | 10% | 0% | -9 | . | -1
COC(=O)N1C(=O)[C@](c2ccsc2)(C(C)C)N1C(=O)OC | 38% | 7% | 14 | 23 | 20*
O=C(NCCCN1CCN(c2cccc(Cl)c2)CC1)Nc1ccccc1C(F)(F)F | . | . | . | -20 | .
COc1ccc(-n2nc3c(N4CCC(C(=O)NCc5cccc(C)c5)CC4)nnc(C)c3c2C)cc1 | ? | ? | -22 | -100* | -8
COC(=O)C1=C(c2c(C)noc2C)C[C@@H]2CC[C@H]1N2C(=O)N1CCc2cc(OC)c(OC)cc2C1 | 15µM* | ? | . | . | .
COc1cccc(-c2noc(CCC(=O)NCC3CCCO3)n2)c1 (configuration not stated) | 69% | 36% | 27 | 7 | 16
O=C1NC(=O)[C@@H]2C3c4ccccc4C=CN3[C@H](C(=O)c3cccs3)[C@H]12 (some centres not stated) | 28% | ? | 69 | . | 31*
O=C(O)c1cccc(-n2c(/C=C/c3ccccc3)nc3ccccc3c2=O)c1 | -21%[0.00184 µM] | -26% | -10 | 3 | 3
O=C(NC12CC3CC(CC(C3)C1)C2)c1ccc([N+](=O)[O-])o1 | 5.2µM* | ? | 15 | -70* | 11*
SMILES | Pf growth 48h | Pf growth 96h | Shiga toxin inh | HCMV inh | Cycloheximide cs
CC(=O)OC12COC1CC(O)C1(C)C(=O)C(O)C3=C(C)C(O)CC(O)(C(OC(=O)c4ccccc4)C21)C3(C)C (configuration not stated) | . | . | . | -37 | .
C#CCOc1coc(COC(=O)c2ccccc2)cc1=O | 8% | -28% | 23 | 8 | 23*
Cc1ccc(NC(=O)c2ccccc2OCC(=O)c2ccc(F)cc2)cc1 | 55% | 72% | -2 | -15 | -2
CCOc1ccc(NC(=O)c2ccccc2NC(=O)CN(C)CC(=O)Nc2ccc(C)cc2)cc1 | 10µM* | ? | -9 | -34 | -3
O=C(NC1=NCCCCC1)c1cccc2ccccc12 | 11% | 20% | 14 | -20 | -2
S=C(NCC1CCCO1)n1nnc2ccccc21 (configuration not stated) | ? | ? | -1 | -9 | 31*
COc1cccc(/C=C/C(=O)c2ccc(NC3=NCCCS3)cc2)c1 | -22% | 33% | 54 | 11 | 18
CCSc1nnc(NC(=O)C(C)(C)C)s1 | 59% | . | 69* | -11 | 29*
CCc1ccc(NC(=O)CN2C(=O)C3CCCN3c3ccc(S(=O)(=O)N(CC)CC)cc32)cc1 (configuration not stated) | . | . | . | 7 | .
COCCCNC(=O)c1c(NC(=O)c2ccccc2Cl)n(Cc2ccccc2)c2nc3ccccc3nc12 | ? | ? | -7 | -18 | 1
